This passage reports z-score results from PubChem BioAssay AID488969 (Vanderbilt High Throughput Screening Facility, 2010).

Over roughly 110,000 compounds, “z-score” has its median near -0.1; the highest 2% begin near 2. The full list was thinned out, with the highest values kept by preference. Activity calls are given as the source filed them.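 Rule for the calls: active = z-score in the third read window above 3 or below -3; inactive = the rest.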

Chain of Metabotropic glutamate receptor 8 (Rattus norvegicus) (P70579 whole entry, looked up): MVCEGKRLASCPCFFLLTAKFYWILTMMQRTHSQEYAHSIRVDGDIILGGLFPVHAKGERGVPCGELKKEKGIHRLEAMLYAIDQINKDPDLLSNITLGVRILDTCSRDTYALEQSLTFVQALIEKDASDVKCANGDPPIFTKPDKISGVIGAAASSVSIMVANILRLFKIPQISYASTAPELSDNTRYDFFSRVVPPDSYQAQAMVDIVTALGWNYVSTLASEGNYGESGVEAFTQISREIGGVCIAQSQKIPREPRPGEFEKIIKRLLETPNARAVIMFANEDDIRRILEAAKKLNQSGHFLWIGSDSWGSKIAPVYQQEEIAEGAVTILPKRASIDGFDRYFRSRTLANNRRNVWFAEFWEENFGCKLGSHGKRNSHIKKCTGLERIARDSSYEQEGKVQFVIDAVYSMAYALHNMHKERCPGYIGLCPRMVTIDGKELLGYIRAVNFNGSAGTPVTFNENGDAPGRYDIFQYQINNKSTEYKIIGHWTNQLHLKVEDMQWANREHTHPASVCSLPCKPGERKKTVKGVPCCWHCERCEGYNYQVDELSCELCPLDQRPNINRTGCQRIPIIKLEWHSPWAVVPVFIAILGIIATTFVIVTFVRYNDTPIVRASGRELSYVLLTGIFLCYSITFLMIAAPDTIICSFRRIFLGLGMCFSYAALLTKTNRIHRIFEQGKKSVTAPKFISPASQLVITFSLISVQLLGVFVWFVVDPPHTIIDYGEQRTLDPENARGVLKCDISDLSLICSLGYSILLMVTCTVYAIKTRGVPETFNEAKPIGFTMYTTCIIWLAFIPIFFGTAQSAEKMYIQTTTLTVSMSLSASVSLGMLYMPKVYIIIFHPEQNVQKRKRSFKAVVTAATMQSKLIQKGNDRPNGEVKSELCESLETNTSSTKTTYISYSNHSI

The assay has as its target Metabotropic glutamate receptor 8 (Rattus norvegicus) (UniProt P70579). Put plainly: rat mGluR8 modulators via GIRK flux, primary screen, cell-based, thallium flux, HTS (AID 488969). To be noted: HEK293 rat mGluR8, GIRK (G protein-gated inwardly rectifying potassium channel) thallium flux, FluoZin2; at 10 µM; stronger effect = higher value; submaximal glutamate (EC20) added with thallium.
Molecule `CCOC(=O)N1CCN(c2cc3nccnc3cc2F)CC1` showed a z-score of -0.142.
`O=C(CCc1ccccc1)Nc1nnc(-c2cccs2)o1` registered a z-score of 0.129.
Consider `COC(=O)C1=C(C)N(CCc2ccc(OC)cc2)C(=O)C1`, for which the z-score is 2.28.
For `CN(C)c1nc2ccccc2c(N)c1-c1ccccc1` the value was 3.06 (active).
In turn, `O=C(NN1CCOCC1)c1cc(-c2ccccc2)nc2ccccc12` returned a z-score of -0.494.
Regarding `CCN1CCCC1Cn1cnc2c([nH]c3cc(OC)ccc32)c1=O` (stereo not given), the z-score turned out to be -0.271.
For the molecule `Cn1c(=O)c2c(nc(CN3CCc4ccccc4C3)n2Cc2ccccc2)n(C)c1=O`, the z-score is -0.932.
For `COc1cc(NC(=O)c2ccc(-c3ccc(Br)cc3)o2)ccc1NC(=O)C(C)C` the value was 0.116; for `CCCC(=O)Nc1nnc(SCC)s1`, 0.0928; for `O=C(CCCOc1ccc(Cl)cc1Cl)Nc1cccnc1`, -0.0915.
Molecule `CCOC(=O)N1CCN(C(=O)NC23CC4CC(CC(C4)C2)C3)CC1` displayed a z-score of -0.174.
In the case of `CC(C)OC(=O)CC12CN3CN(C1)CC(CC(=O)OC(C)C)(C3)C2=O` it was 3.43 (active).
Molecule `O=C(O)C1C2C=CC(C2)C1C(=O)NCCc1ccncc1` (stereo not given) displayed a z-score of 0.718.
Regarding `O=C(/C=C/c1cccs1)Nc1ccc(Br)cn1`, the z-score is -0.222.
`O=Cc1cn(CC(=O)N2CCOCC2)c2ccccc12` returned a z-score of -0.773.
With `N#Cc1nc(-c2ccccc2)oc1NCC1CCCO1` (stereo not given), the z-score is -0.084.
In the case of `CCCNC(=O)COC(=O)c1cc(SC)ccc1Cl` it was 0.561; in that of `O=C(Nc1nnc(-c2ccc(Cl)cc2)o1)c1cccc(N2C(=O)CCC2=O)c1`, 3.29 (active).
`CCC(=O)NC(=S)Nc1cccc(Cl)c1N1CCCCC1` yielded a z-score of 0.315.
In the case of `O=C1c2ccccc2NC(c2cccc(Cl)c2)N1N=C1CCCCCC1` (stereo not given) it was -0.359; in that of `COc1ccc(-c2nnc(SC(C)C(=O)Nc3cccc(Cl)c3)o2)cc1` (stereo not given), -0.517; in that of `CCC(C)NS(=O)(=O)c1ccc(NC(=O)c2ccc([N+](=O)[O-])cc2Cl)cc1` (stereo not given), 0.0866.
For `Cc1ccc(Cl)c(OCC(=O)Nc2sc(C)c(C)c2C#N)c1` the value was 0.877; for `CN(NC(=O)Nc1ccc(Cl)cc1)c1ncc(C(F)(F)F)cc1Cl`, 0.137.
In the case of `CC(C)(C)c1ccc(C(=O)NNC(=O)C(=O)N2CCCCC2)cc1` it was 0.478; in that of `O=C(NC(=S)Nc1ccc(N2CCCCC2)cc1)c1ccco1`, -1.53.
As for `CCOC(=O)C1CCN(C(=O)NC23CC4CC(CC(C4)C2)C3)CC1`, the z-score was 3.31 (active).
On to `Cn1nnc(NC(=O)c2ccco2)n1`, for which the z-score is 0.813.
`O=c1c2ccccc2nc(SCc2nnc(-c3ccccc3)o2)n1-c1ccc(F)cc1F` registered a z-score of -0.56.
For `CN1CCOCCOCCN(C)C(=O)N2CCOCCOCCN(CCOCC2)C1=O` the value was 1.25.
In the case of `Cc1c(C(=O)N/N=C/C(C)C)[nH]c2c([N+](=O)[O-])cccc12` it was -0.722; in that of `CC1CN(C(=O)C2CCCCC2)C(C)CN1C(=O)C1CCCCC1` (stereo not given), 11.1 (active).
In the case of `CCS/C(N)=N/N=C/c1cc(C)ccc1O`, the z-score was -0.389.
In the case of `Cc1ccc(C(=O)Oc2ccc(Cl)c3cccnc23)cc1[N+](=O)[O-]` it was 0.387.
In the case of `O=C(NC(=S)NCCN1CCOCC1)c1ccccc1Cl` it was -0.177; in that of `CCc1cccc(NC(=O)CCSCCC(=O)Nc2cccc(CC)c2)c1`, 3.02 (active).
In the case of `CCN1CNC(=S)N(c2ccccc2OC)C1` it was -0.242.
With `CCC1(CC)C(=O)N(C)C(=O)NC1=NCc1ccccc1`, the z-score is 0.146.
With `CCOC(=O)C1=C(CC)Nc2ccccc2N=C1NC(=O)c1cc(S(=O)(=O)N(C)C)ccc1Cl`, the z-score is 0.243.
In the case of `CC(C)(C)c1ccc(C(=O)NCC(=O)OCC(=O)Nc2ccc3c(c2)OCCO3)cc1` it was 0.131; in that of `CCn1c(COc2ccc(C)cc2)nnc1SCc1nc2ccccc2[nH]1`, -0.0293.
For `COc1ccc(CCNC(=O)Cn2nnc(-c3ccccc3F)n2)cc1OC` the value was 0.148.
`Cc1ccc(Nc2nc(Oc3ccc(=O)[nH]n3)nc(N(C)C)n2)cc1`: the z-score was -0.00557.
`O=C(Nc1ccc2nc(-c3ccc(Br)o3)[nH]c2c1)c1cccs1` gave a z-score of -0.969.
In the case of `O=C(CSc1ccsc1[N+](=O)[O-])N1CCN(c2ccccc2)CC1` it was -0.247; in that of `CCOC(=O)c1c(-c2ccc(C)o2)csc1NC(=S)NC(=O)c1ccccc1Br`, 0.406; in that of `CCOC(=O)C1[C@H]2C(=O)N(CCCOC)C[C@]23C=C[C@H]1O3` (stereo not given in full), -0.0146.
In the case of `CC1(C)NC(=O)N(CC(O)CNC23CC4CC(CC(C4)C2)C3)C1=O` (stereo not given) it was 0.426; in that of `COc1ccc(C(C[N+](=O)[O-])c2c(-c3ccccc3)cc3ccccn23)cc1` (stereo not given), 0.715.
In the case of `COc1ccccc1NC(=O)Cc1nn(C)c(=O)c2ccccc12` it was -0.677; in that of `CCC(=O)NC(=S)Nc1ccccc1C(F)(F)F`, 0.0622.
In the case of `CC(=C/C(=O)O)/C=C/c1cccs1`, the z-score is -0.429.
`Cc1ccc(NC(=O)c2ccncc2)cc1[N+](=O)[O-]`: the z-score came out at -0.142.
For `CCOc1cc(CNCCSc2nnnn2C)cc(Br)c1OCc1ccccc1F` the value was 0.196; for `Cc1cc(NC(=O)c2cccc(S(=O)(=O)N3CCCCCC3)c2)no1`, 0.223; for `CC(C)OP(=O)(OC(C)C)C1(O)C(=O)Nc2ccccc21` (stereo not given), -0.0437.
In the case of `CCCN(CCC)S(=O)(=O)c1ccc(C(=O)Nc2nc(-c3ccccc3)c(C(=O)OCC)s2)cc1` it was -0.243; in that of `COc1ccccc1N1CCN(C(CNC(=O)c2ccco2)c2cccnc2)CC1` (stereo not given), 1.2.
In the case of `Cc1ccc2c(c1)c(N=NC(N)=S)c(O)n2Cc1ccccc1` it was 2.88.
For the molecule `COCCSc1ccccc1C(=O)Nc1ccncc1`, the z-score came out at 0.236.
In the case of `O=c1cc(-c2ccccc2)[nH][nH]1` it was 0.252.
For `Cc1ccc(-n2c(O)c(C=NCc3ccccn3)c3ccccc3c2=O)cc1` the value was -0.774; for `Cc1ccc(OCC(=O)NNC(=O)C(=O)NC(C)(C)C)cc1`, 2.61; for `CCN1C(=O)CC(N2CCC(Cc3ccccc3)CC2)C1=O` (stereo not given), -0.239.
In the case of `CN(C)c1nc(-c2ccccc2)nnc1C(F)(F)F` it was -0.148; in that of `CCOC(=O)N1CCC(N2C(=O)c3ccccc3C2Nc2c(C)cccc2C)CC1` (stereo not given), -0.177.
On to `Cc1cc(-c2ccc(F)cc2)nc2cc(C(N)=O)nn12`, for which the z-score was 0.242.
The molecule `COc1cc(/C=C(\C#N)c2nc(-c3cc4ccccc4oc3=O)cs2)ccc1O` registered a z-score of -2.33.
For `COc1ccc(S(=O)(=O)N(CC(=O)N2CCN(C)CC2)c2ccc(C)cc2)cc1OC` the value was 0.277; for `COC(=O)C(CC(C)C)NC(=O)c1ccc([N+](=O)[O-])c(C)c1` (stereo not given), 2.9.
In turn, `COc1cc(OC)c(OC)cc1NC(=O)CC1COc2ccccc2O1` (stereo not given) yielded a z-score of -0.0814.
For `CC1(C)CC(CC(=O)Nc2ccccc2[N+](=O)[O-])C(=O)O1` (stereo not given), the z-score is -0.0252.
For `Cn1cccc1/C=N/n1c(-c2ccc(Cl)cc2)n[nH]c1=S`, the z-score was determined as 1.03.
In the case of `COCCNC(=O)c1cc2c(=O)n(C)c3ccccc3c2n1C` it was -0.524; in that of `CNc1c([N+](=O)[O-])cnn1-c1ccc(Cl)cc1Cl`, -0.197.
Consider `COC(CNC(=O)Cn1ncc2ccsc2c1=O)OC`, for which the z-score came to -0.112.
In turn, `CC(=O)c1ccc(OCC(O)CN2CCCC(C)C2)cc1` (stereo not given) had a z-score of -0.0491.
The molecule `Cc1ccc(/C=N/Nc2ncc(Cl)cc2Cl)s1` gave a z-score of 0.576.
In the case of `CC12CCC(C(=O)N(CC(O)CN3CCCCCC3)C1=O)C2(C)C` (stereo not given), the z-score was found to be 0.13.
As to `Cc1ccc(NC(=O)COC(=O)c2ccc3c(c2)OCO3)cc1S(=O)(=O)N1CCCCC1`, the z-score was -0.401.
Take `Cc1cc(C)n(-c2ccc(C(=O)OCC(=O)Nc3ccc(Cl)c(S(=O)(=O)N(C)C)c3)cc2)n1`: the z-score was 15.5 (active).
In the case of `COc1ccc(-c2nc(NC(=O)c3ccc(OCC(=O)N4CCOCC4)c(OC)c3)sc2C)cc1`, the z-score is -0.218.
`Cc1c(C(=O)Oc2ccc(F)cc2)sc2ncn(Cc3cccc(F)c3)c(=O)c12` showed a z-score of -0.113.
For `CCOC(=O)c1csc(NC(=O)Nc2cccc(Cl)c2)n1` the value was -0.0455; for `Cc1cccc(NC(=S)NNC(=O)c2csc3c2CCC(C)C3)c1` (stereo not given), 9.39 (active); for `Cc1ccc(-c2nc3ccccc3o2)cc1NC(=S)NC(=O)c1cccs1`, 1.65.
Turning to `CCOC(=O)c1nnn(CC(=O)N2N=C(c3cc(C)ccc3C)CC2c2ccc(OC)cc2)c1C(=O)OCC` (stereo not given), the z-score is -0.378.
In the case of `O=S(=O)(Nc1ccc(Cc2ccncc2)cc1)c1cccs1` it was -0.0895; in that of `S=C(Nc1ccc(Cl)cc1)N1CCCC1`, 0.113; in that of `CC(C)OC(=O)CC12CN(C)CC(CC(=O)OC(C)C)(CN(C)C1)C2=O`, 0.458.
As for `COC(=O)c1cc(NC(=O)C2CC2)cc(C(=O)OC)c1`, the z-score is 0.0071.
Turning to `Cn1c(SCC(=O)NCc2ccco2)nc2ccccc2c1=O`, the z-score was -0.354.
The molecule `CCOC(=O)c1ccc(NC(=O)Cn2nnc(-c3ccccc3F)n2)cc1` returned a z-score of -0.121.
`CCOC12CC(C)(C)CC(C)(CC3=C1C(=O)CC(C)(C)C3)C2` (stereo not given) gave a z-score of 2.32.
With `CC1CC1C(=O)OCC(=O)Nc1ccc(N=Nc2ccccc2)cc1` (stereo not given), the z-score was 0.616.
In the case of `O=C(OCCN1C(=O)c2cccc3c(N4CCOCC4)ccc(c23)C1=O)c1ccccc1Cl` it was -0.723.
Molecule `S=C(Nc1ccccc1)c1ccccn1` had a z-score of 2.52.
In the case of `O=C(N/N=C/c1ccc[nH]1)c1ccccc1[N+](=O)[O-]` it was -0.104; in that of `CCn1c(SCC(N)=O)nc2sc3c(c2c1=O)CCCC3`, 8.59 (active).
In the case of `NS(=O)(=O)c1ccc2nc(NC(=O)C3CCCO3)sc2c1` (stereo not given), the z-score stood at 2.74.
For `CCOC(=O)c1ccc(Oc2c(C)oc3cc(OS(C)(=O)=O)ccc3c2=O)cc1` the value was -0.214; for `O=C(Nc1nnc(-c2ccccc2)o1)c1cc(Cl)sc1Cl`, 11.3 (active).
Turning to `O=C(CSc1nc(O)cc(=O)n1-c1ccccc1)N1CCCCC1`, the z-score is 4.46 (active).
In turn, `Cc1ccc(CSc2ncnc3c2cnn3Cc2ccccc2)cc1` came in with a z-score of -0.449.
In the case of `Cc1ccc(C2CC2C(=O)NNC(=S)Nc2cccc(C)c2)cc1` (stereo not given), the z-score is 3.29 (active).
For `COC(=O)c1c(NC(=S)NC(=O)c2ccco2)sc2c1CCCC2`, the z-score was 3.53 (active).
For `c1cncc(C(c2nnnn2C2CCCC2)N2CCN(Cc3ccc4c(c3)OCO4)CC2)c1` (stereo not given) the value was 0.0897; for `CCc1cc2c(N=Nc3c(O)[nH]c4ccccc34)ncnc2s1`, -0.149.
In the case of `CCOc1ccc(-c2[nH]ncc2-c2csc(C)n2)c(O)c1` it was -0.285; in that of `CN1/C(=C\C(=S)NC(=O)c2cccc(Br)c2)C(C)(C)c2ccccc21`, -0.0589.
